We go through 21 compounds from publication PMC5540273 (PLoS ONE, 2017).

One experiment deals with T1, GRK2.
T1 construct: gene ADRBK1
Particulars: concentration: 1 μM, replicates: in singlicate; n = 1.

For the next experiment, the system named is T2, GRK3.
T2 construct: gene ADRBK2
Particulars: concentration: 1 μM, replicates: in singlicate; n = 1.

Another experiment has as its system GRK4. The note with it: concentration: 1 μM, replicates: in singlicate; n = 1.
The subject of a further experiment is GRK7. The note with it: concentration: 1 μM, replicates: in singlicate; n = 1.
A further experiment deals with GSK3A. The note with it: concentration: 1 μM, replicates: in singlicate; n = 1.
Another experiment deals with GSK3B. The note with it: n = 1.
In a further experiment the test system is T3, HASPIN.
T3 construct: gene GSG2
The note with it: concentration: 1 μM, replicates: in singlicate; n = 1.

The subject of a further experiment is HCK. The note with it: concentration: 1 μM, replicates: in singlicate; n = 1.
In a further experiment the test system is HIPK1. Particulars: concentration: 1 μM, replicates: in singlicate; n = 1.
For a further experiment, the system named is HIPK2. The note with it: concentration: 1 μM, replicates: in singlicate; n = 1.
Where [1] appears, read: concentration: 1 μM, replicates: in singlicate.

Molecules are shown by their SMILES. Where two headings read alike, the source gives them in different places.
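Further: KINOMEscan kinase panel screen.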

As for `COC(=O)c1c(-c2ccccc2)c2cc(C)ccc2c(=O)n1Cc1ccccc1`, the “%Inh” value with GRK2 is 0%; in the experiment on GRK3, 0%; in the experiment with GRK4, 28%; in the experiment with GRK7, 0%; with GSK3A, 0%; in the experiment with GSK3B (setting [1]), 0%. The “%Inh” value in the experiment on HASPIN, with HCK, in the experiment with HIPK1 and in the experiment with HIPK2 was 0% throughout.

`Nc1n[nH]c2ncc(-c3ccccc3)cc12` [SB-517081]: the “%Inh” value with GRK2 is listed as 0%; in the experiment on GRK3, 22%; in the experiment with GRK4, 21%; with GRK7, 0%; in the experiment with GSK3A, 34%; in the experiment with GSK3B (1 µM), 20%. In addition, the “%Inh” value with HASPIN, in the experiment on HCK, in the experiment on HIPK1 and in the experiment with HIPK2 was 0% in each case.

Consider `O=C1NC(=O)C(c2ccccc2)=C1Nc1cccc(O)c1` [SB-390534], for which the “%Inh” value in the experiment on GRK2 came to 0%; in the experiment on GRK3 it was 0%; in the experiment with GRK4, 3%; in the experiment with GRK7, 0%; with GSK3A, 30%; with GSK3B (1 µM) it was 20%. In addition, the “%Inh” value was found to be 6% in the experiment with HASPIN, 6% in the experiment on HCK, 8% in the experiment with HIPK1 and 18% in the experiment with HIPK2.

Regarding `CN1C(=O)C(Nc2ccccc2)=C(c2ccccc2)C1=O` [SB-300079], the “%Inh” value in the experiment on GRK2 turned out to be 0%; in the experiment on GRK3, 0%; in the experiment with GRK4, 0%; with GRK7, 0%; in the experiment on GSK3A, 9%; in the experiment on GSK3B (setting [1]), 3%. Also, the “%Inh” value with HASPIN was found to be 15%; with HCK it was 13%; with HIPK1, 28%; in the experiment on HIPK2, 9%.

Turning to `COc1cc2ncn(-c3cc(OCc4ccc(S(C)(=O)=O)cc4)c(C(N)=O)s3)c2cc1OC` [GW869979], the “%Inh” value is recorded as 45% with GRK2; 0% with GRK3; 1% in the experiment with GRK4; 0% in the experiment with GRK7; 3% in the experiment with GSK3A; 0% in the experiment with GSK3B (setting [1]). Moreover, the “%Inh” value in the experiment on HASPIN came out at 40%; with HCK it was 0%; in the experiment with HIPK1, 0%; in the experiment with HIPK2 it was 9%.

Turning to `Cc1cccc(-c2cc(-c3c[nH]nc3-c3ccccn3)ccn2)c1` [GW679395], the “%Inh” value came to 0% with GRK2; 39% in the experiment with GRK3; 0% in the experiment on GRK4; 0% with GRK7; 17% with GSK3A; 7% with GSK3B (setting [1]). For the same compound, the “%Inh” value with HASPIN is listed as 25%; in the experiment with HCK it was 0%; with HIPK1, 0%; in the experiment on HIPK2, 0%.

For the compound `O=C(Nc1n[nH]c2nc(-c3ccccc3)c(Cl)cc12)C1CC1` [SB-734909], the “%Inh” value in the experiment with GRK2 is reported as 0%; in the experiment on GRK3, 83%; in the experiment on GRK4, 17%; in the experiment with GRK7 it was 0%; with GSK3A, 90.6%; in the experiment on GSK3B (1 µM), 56%. Moreover, the “%Inh” value in the experiment on HASPIN is on record as 0%; in the experiment with HCK, 0%; in the experiment on HIPK1, 20%; with HIPK2, 0%.

Regarding `OCCCNc1nccc(-c2c(-c3cccc(C(F)(F)F)c3)nn3cc(C(F)(F)F)ccc23)n1` [GW630813], the “%Inh” value in the experiment on GRK2 was determined as 0%; with GRK3, 37%; with GRK4 it was 0%; with GRK7 it was 0%; with GSK3A it was 0%; in the experiment with GSK3B (setting [1]), 2%. In addition, the “%Inh” value with HASPIN is recorded as 21%; in the experiment with HCK, 0%; in the experiment on HIPK1 it was 0%; with HIPK2, 0%.

As to `CCn1c(-c2nonc2N)nc2ccccc21` [SB-693162/GW549034], the “%Inh” value came to 0% in the experiment on GRK2; 14% with GRK3; 30% in the experiment with GRK4; 25% with GRK7; 0% in the experiment on GSK3A; 37% with GSK3B (setting [1]). Moreover, the “%Inh” value turned out to be 0% in the experiment on HASPIN, 0% with HCK, 29% in the experiment on HIPK1 and 45% with HIPK2.

As for `CCc1nc(-c2cccc(C)c2)c(-c2ccncc2)s1`, the “%Inh” value in the experiment on GRK2 was 0%; in the experiment on GRK3, 0%; in the experiment with GRK4 it was 0%; in the experiment with GRK7 it was 0%; in the experiment on GSK3A, 27%; with GSK3B (setting [1]) it was 0%. Also, the “%Inh” value in the experiment with HASPIN is given as 0%; in the experiment with HCK, 21%; in the experiment on HIPK1 it was 30%; with HIPK2, 0%.

For the compound `COc1cc2nccc(Nc3cccc(Oc4ccccc4)c3)c2cc1OC.Cl` [GW284543], the “%Inh” value with GRK2 is on record as 28%; in the experiment on GRK3, 16%; with GRK4 it was 7%; in the experiment with GRK7, 0%; in the experiment with GSK3A, 5%; in the experiment with GSK3B (setting [1]) it was 0%. Further, the “%Inh” value is 11% in the experiment with HASPIN, 44% with HCK, 0% in the experiment with HIPK1 and 25% with HIPK2.

Take `COc1ccc(-c2cc3c(C)nc(N)nc3n([C@H]3CC[C@H](O)CC3)c2=O)cn1`: the “%Inh” value is 0% in the experiment on GRK2; 14% in the experiment on GRK3; 0% with GRK4; 1% in the experiment on GRK7; 0% with GSK3A; 0% in the experiment on GSK3B (setting [1]). For the same compound, the “%Inh” value in the experiment with HASPIN, with HCK, with HIPK1 and in the experiment with HIPK2 was 0% throughout.

In the case of `CCC(=O)c1c(-c2ccccc2)c2cc(Cl)ccc2c(=O)n1Cc1cc(S(C)(=O)=O)n(CCC(C)(C)O)n1`, the “%Inh” value is 0% with GRK2; 0% in the experiment with GRK3; 0% in the experiment on GRK4; 29% in the experiment on GRK7; 0% with GSK3A; 0% in the experiment on GSK3B (setting [1]). Further, the “%Inh” value was 43% with HASPIN, 10% in the experiment with HCK, 33% in the experiment on HIPK1 and 29% in the experiment with HIPK2.

For the compound `COc1cc(Nc2nccc(N3CCC(NC(=O)C(C)c4ccc(Cl)cc4)C3)n2)cc(OC)c1OC` (stereo not drawn) [GSK1379757], the “%Inh” value was 0% in the experiment on GRK2; 17% with GRK3; 37% with GRK4; 0% in the experiment on GRK7; 0% in the experiment with GSK3A; 0% with GSK3B (setting [1]). For the same compound, the “%Inh” value in the experiment with HASPIN worked out at 21%; in the experiment on HCK it was 11%; in the experiment with HIPK1 it was 0%; in the experiment with HIPK2, 0%.

For `COc1cc2ncn(-c3cc(OCc4ccncc4Br)c(C(N)=O)s3)c2cc1OC` [GW854278], the “%Inh” value in the experiment with GRK2 was 5%; in the experiment on GRK3, 0%; with GRK4, 35%; with GRK7, 4%; in the experiment on GSK3A it was 7%; in the experiment with GSK3B (setting [1]) it was 0%. Also, the “%Inh” value in the experiment with HASPIN is 5%; in the experiment on HCK, 3%; in the experiment on HIPK1 it was 0%; in the experiment on HIPK2, 4%.

In the case of `COc1cc(Nc2ccnc3ccc(C(F)(F)F)cc23)cc(OC)c1OC` [GW577382], the “%Inh” value in the experiment with GRK2 is on record as 0%; with GRK3, 25%; in the experiment with GRK4 it was 0%; in the experiment with GRK7 it was 0%; with GSK3A it was 0%; in the experiment on GSK3B (setting [1]), 3%. Further, the “%Inh” value came to 29% in the experiment with HASPIN, 38% with HCK, 5% in the experiment on HIPK1 and 0% in the experiment on HIPK2.

For the compound `Nc1nc(-c2ccccc2F)c(-c2ccnc3ccccc23)s1` [GW560459], the “%Inh” value is on record as 0% in the experiment with GRK2; 50% with GRK3; 0% in the experiment with GRK4; 0% with GRK7; 3% with GSK3A; 0% with GSK3B (setting [1]). Further, the “%Inh” value in the experiment on HASPIN is 25%; in the experiment with HCK it was 0%; in the experiment with HIPK1 it was 0%; in the experiment on HIPK2 it was 0%.

`O=C(NCc1cccs1)c1cc(C(=O)c2c(Cl)cccc2Cl)c[nH]1` [GW823670]: the “%Inh” value in the experiment with GRK2 was found to be 16%; in the experiment on GRK3, 25%; in the experiment with GRK4, 8%; with GRK7 it was 0%; with GSK3A, 0%; in the experiment on GSK3B (setting [1]) it was 0%. In addition, the “%Inh” value in the experiment with HASPIN came to 0%; with HCK, 25%; with HIPK1, 17%; with HIPK2, 0%.

As to `COc1cc2nccc(Nc3ccc(OCc4ccc(NC(C)=O)cc4)cc3)c2cc1OC.Cl` [GW440135], the “%Inh” value stood at 0% in the experiment on GRK2; 17% in the experiment with GRK3; 23% in the experiment with GRK4; 4% in the experiment on GRK7; 0% in the experiment on GSK3A; 0% in the experiment on GSK3B (setting [1]). For the same compound, the “%Inh” value is listed as 18% in the experiment with HASPIN, 0% in the experiment with HCK, 0% in the experiment on HIPK1 and 0% in the experiment with HIPK2.

In the case of `COC(=O)c1c(-c2ccccc2)c2cc(Br)ccc2c(=O)n1Cc1ccc(NC(=O)CCC(=O)O)cc1`, the “%Inh” value amounted to 19% in the experiment with GRK2; 8% with GRK3; 0% in the experiment on GRK4; 31% in the experiment with GRK7; 0% with GSK3A; 15% in the experiment on GSK3B (setting [1]). Moreover, the “%Inh” value with HASPIN was 6%; with HCK, 14%; in the experiment with HIPK1 it was 26%; with HIPK2 it was 28%.

Turning to `Nc1nccc2scc(-c3ccc4c(c3)CCN4C(=O)Cc3ccccc3)c12` [GSK2576924], the “%Inh” value in the experiment with GRK2 is 4%; in the experiment with GRK3, 100%; with GRK4, 0%; with GRK7 it was 0%; in the experiment with GSK3A, 11%; with GSK3B (setting [1]), 2%. Besides, the “%Inh” value with HASPIN, in the experiment with HCK, in the experiment with HIPK1 and in the experiment on HIPK2 was 0% in each case.
